Compounds without any hit were thinned out: in the full panel of roughly 83,000, 20% have a hit.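 Growth was measured after 48 h exposure to one concentration of compound in 96-well plates. Values under 10 count as active.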 A number with no mark means an inactive call. Active and inactive are the calls of the source.

The source of these data is PubChem BioAssay (NCI).

This assay deals with HL-60(TB) leukemia. Put plainly: NCI-60 one-dose screen, 48 h (100 = growth as untreated, 0 = no growth, -100 = all killed). The note with it: 10 µM unless noted.
On to `COc1ccccc1P(c1ccccc1OC)c1ccccc1OC`, for which the growth is 101%.
As for `Cc1cc(=O)n(Nc2ccccc2)c(O)c1C#N`, the growth is 90.3%.
The result for `O=C(c1cc(-c2ccc(Cl)cc2)nc2ccccc12)N1N=C(c2ccccc2)CC1c1cc(-c2ccccc2)nn1-c1ccccc1` (stereo not given) reads 91.6%; that for `COc1ccc(S(=O)(=O)NCCNc2nccc(-c3c(-c4cccc(F)c4)nc4sccn34)n2)cc1`, 58.8%; that for `CCNC1(NC#N)CCCCC1`, 96.8%.
`COc1cc2c(c(OC)c1OC)-c1ccc(OC)c(=O)cc1[C@@H](NC(=O)CCl)CC2`: the growth was -7.51% (active).
For the molecule `Nc1c(C(=O)Nc2cccc(F)c2)sc2nc3c(cc12)C(=O)CCC3`, the growth is 31.2%.
In the case of `COc1ccc2c(c1)O/C(=C/c1ccc(OCC(=O)c3ccccc3)cc1)C2=O` it was 88.7%; in that of `Cc1cc2c(C(C)C)c(O)c(O)c(C=NCCCCCCC(=O)O)c2c(O)c1-c1c(C)cc2c(C(C)C)c(O)c(O)c(C=NCCCCCCC(=O)O)c2c1O`, 28.9%; in that of `O=C(O)/C=C(\c1nc2ccc([N+](=O)[O-])cc2[nH]1)c1cc(Cl)ccc1O`, 10.8%.
The result for `N#Cc1ccc(NC(=O)Nc2cccc(C#N)c2)cc1` reads 68.6%; that for `O=C(/C=C/c1cccs1)c1ccc(Cl)nc1`, 100%.
In the case of `CNC(=O)CN1CCC(Oc2cc3c(Nc4cccc(Cl)c4F)ncnc3cc2OC)CC1` it was 86.9%; in that of `O=C1Cc2ccccc2C(=O)O1`, 89.1%; in that of `Cc1c[n+](Cc2ccc3ccccc3c2)cn1Cc1ccc2ccccc2c1`, -56.3% (active).
